According to PubChem BioAssay (NCATS):
Results filed as inconclusive are left out. Calls of active or inactive are those of the source. Calls follow the shape of the dose curve; as a rule, active = well fitted cell-killing curve with a large enough effect; inconclusive = small, poorly fitted or top-dose-only effect; inactive = no such curve, though single readings can be large or run the other way. Numbered stars: 1 amine (or outer) side, 2 acyl side, 3 side chain; on linkers, the order of the positions; unused ones are H or OH. Bridge positions count the residues as written; N and C are the ends. Square brackets hold non-standard residues; d marks the D form. Peptide text beside a SMILES is read from it. I, II: the chains in the order shown. Actinocin(9to1) = Cc1c2oc3c(C)ccc(C(=O)[*:1])c3nc-2c(C(=O)[*:2])c(N)c1=O; NMeV = CN[C@H](C(=O)O)C(C)C; Sar = CNCC(=O)O

Test: qHTS of pediatric cancer cell lines to identify multiple opportunities for drug repurposing: Confirmatory screen for TC32 cells (AID 1347118);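 also: cells exposed to compound for 48 h before the read; nearly all actives have a fitted effect of over 65% in size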
Settings: TC32 Ewing sarcoma cells viability qHTS; series mostly up to 45.9 µM; activity change, negative = cytotoxicity: at the top concentration
Description: Drug repurposing or repositioning has been offered as a strategy for drug development in oncology programs. This approach has special potential for childhood cancers and other rare or orphan diseases, where the expected return on new drug development has been a disincentive to pharmaceuticals.
In this project we exploit the poly-pharmacology of drugs to discover new indications via phenotypic screening of a panel of 19 well-characterized cell lines derived from solid tumors seen in children and adolescents. The goal is to identify approved drugs with previously unrecognized anticancer properties that has the potential to reveal new mechanisms and biological processes involved in carcinogenesis or drug resistance. We employed a titration-based paradigm (quantitative high-throughput screening or qHTS), where all compounds were tested at multiple concentrations for their effect on cell viability. Concentration-response curves (CRCs) were derived directly from the primary screen, and both potency and efficacy values were used to identify compounds with robust bioactivity profiles. We screened the NIH Chemical Genomics Center (NCGC) Pharmaceutical Collection (NPC) and Mechanism Interrogation Plate (MIPE) small molecule collections of approved and investigational compounds against these cell lines; and measured metabolically active cells after 48 hours of compound treatment as a proxy for cell viability.
Assay Submitter: Nathalia J. Martinez, National Center for Advancing Translational Sciences, National Institutes of Health, Rockville, MD, USA; email: natalia.martinez@nih.gov
[1] Shen, M et al. Quantitative high-throughput phenotypic screening of pediatric cancer cell lines identifies multiple opportunities for drug repurposing. Oncotarget 2017 Dec 19;9(4):4758-4772. PMID 29435139.
The cells were obtained from University of North Carolina (UNC), Pediatric Preclinical Testing Program (PPT), and Coriell Institute (CI).
qHTS cell viability assay:
Cells were assayed in growth media at a density of 500-1,000 cells/well. Five microliters of cells were dispensed into 1,536-well, white, solid-bottom, TC-treated plates (Greiner Bio One) using a multidrop dispenser and incubated at 37 degrees C, 5% CO2, under a humidified atmosphere for 5 hours. Twenty-three nanoliters of compounds and controls (neutral control DMSO or positive control bortezomib at final concentration of 2.3 uM) were subsequently transferred by Kalypsys pintool. For primary screens, the MIPE collection was tested at 11-point dilutions (final concentrations range from 0.78 nM to 46 µM) and the NPC collection at 8-point dilutions (final concentrations range from 0.59 nM to 46 µM). Compounds tested in follow-up screens were assayed at 11-point dilutions. Cells were incubated for 48 hours, followed by addition of 3 uL of CellTiter-Glo (Promega). After a 15min incubation at room temperature, samples were analyzed for luminescence intensity using a ViewLux High-throughput CCD imager equipped with clear filters.
% is scaled to controls: 0 for no effect and ±100 for the full control effect; potency is read from the fitted curve at half-maximal effect.

Question: With `Cc1c2oc3c(C)ccc(C(=O)N[C@@H]4C(=O)N[C@H](C(C)C)C(=O)N5CCC[C@H]5C(=O)N(C)CC(=O)N(C)[C@@H](C(C)C)C(=O)O[C@@H]4C)c3nc-2c(C(=O)N[C@@H]2C(=O)N[C@H](C(C)C)C(=O)N3CCC[C@H]3C(=O)N(C)CC(=O)N(C)[C@@H](C(C)C)C(=O)O[C@@H]2C)c(N)c1=O` (I: T[dV]P[Sar][NMeV] / II: T[dV]P[Sar][NMeV]; ester I:1-I:C, II:1-II:C; linker I:N-II:N via Actinocin(9to1)) as the compound, how does the Potency read?
Answer: 0.0093 µM (active)

Question: With `COCc1c(C(C)C)nc(C(C)C)c(/C=C/[C@@H](O)C[C@@H](O)CC(=O)O)c1-c1ccc(F)cc1` as the compound, how does the Potency read?
Answer: 0.928 µM (active)

Question: With `C[n+]1c2cc(N)ccc2cc2ccc(N)cc21` (tested in a mixture with another compound) as the compound, how does the Potency read?
Answer: 5.85 µM (active)

Question: Which Potency does the source give for `CCCCC(CC)CN=C(N)NC(N)=NCCCCCCN=C(N)NC(N)=NCC(CC)CCCC` (centres undefined) here?
Answer: 8.27 µM (active)

Question: Which “activity change, negative = cytotoxicity” value does the source give for `NC(=O)CC[C@@H]1NC(=O)[C@H](Cc2ccccc2)NC(=O)[C@H](Cc2ccc(O)cc2)NC(=O)CCSSC[C@@H](C(=O)N2CCC[C@H]2C(=O)N[C@@H](CCCN=C(N)N)C(=O)NCC(N)=O)NC(=O)[C@H](CC(N)=O)NC1=O` here?
Answer: -5.31% (inactive)

Question: With `CC(=O)OCC(=O)[C@@]1(O)[C@H](C)C[C@H]2[C@@H]3CCC4=CC(=O)C=C[C@]4(C)[C@@]3(F)[C@@H](O)C[C@@]21C` as the compound, how does the Potency read?
Answer: 18.5 µM (active)

Question: With `CC(C)(C(=O)c1cccnc1)c1cccnc1` as the compound, how does the Potency read?
Answer: 3.29 µM (active)

Question: For `CN(C)/N=N/c1nc[nH]c1C(N)=O`, which Potency is on record?
Answer: 23.3 µM (active)

Question: Which “activity change, negative = cytotoxicity” value does the source give for `C[C@]12C=CC(=O)C=C1[C@@H](F)C[C@@H]1[C@@H]2[C@@H](O)C[C@@]2(C)[C@H]1CC[C@]2(O)C(=O)CO` here?
Answer: 4.45% (inactive)

Question: With `C[C@]12C=CC(=O)C=C1CC[C@@H]1[C@@H]2[C@@H](O)C[C@@]2(C)[C@H]1CC[C@]2(O)C(=O)CO` as the compound, how does the Potency read?
Answer: 26.1 µM (active)

Question: For `CC1(C)O[C@@H]2C[C@H]3[C@@H]4CCC5=CC(=O)CC[C@]5(C)[C@@]4(F)[C@@H](O)C[C@]3(C)[C@]2(C(=O)CCl)O1`, which “activity change, negative = cytotoxicity” value is on record?
Answer: -14.9% (inactive)

Question: For `OC[C@H]1O[C@@H](n2cnc3c(=S)nc[nH]c32)[C@H](O)[C@@H]1O`, which Potency is on record?
Answer: 2.33 µM (active)

Question: With `COc1cc(C=C2CCC/C(=C\c3ccc(O)c(OC)c3)C2=O)ccc1O` as the compound, how does the Potency read?
Answer: 0.414 µM (active)

Question: For `C[C@H]1C[C@H]2[C@@H]3CCC4=CC(=O)C=C[C@]4(C)[C@@]3(Cl)[C@@H](O)C[C@]2(C)[C@@]1(O)C(=O)CO`, which “activity change, negative = cytotoxicity” value is on record?
Answer: -2.62% (inactive)

Question: With `CCCC(=O)O[C@]1(C(=O)CO)CC[C@H]2[C@@H]3CCC4=CC(=O)CC[C@]4(C)[C@H]3[C@@H](O)C[C@@]21C` as the compound, how does the “activity change, negative = cytotoxicity” value read?
Answer: -20.5% (inactive)

Question: For `CC(=O)Oc1ccc(C(c2ccc(OC(C)=O)cc2)c2ccccn2)cc1`, which Potency is on record?
Answer: 6.57 µM (active)

Question: With `CN(C)C(=S)SC(=S)N(C)C` as the compound, how does the Potency read?
Answer: 3.69 µM (active)

Question: With `CC(=O)OCC(=O)[C@@]1(O)CC[C@H]2[C@@H]3CCC4=CC(=O)C=C[C@]4(C)[C@H]3[C@@H](O)C[C@@]21C` as the compound, how does the “activity change, negative = cytotoxicity” value read?
Answer: 4.02% (inactive)

Question: With `C=C1C[C@H]2[C@@H]3C=C(C)C4=CC(=O)CC[C@]4(C)[C@H]3CC[C@]2(C)[C@@]1(OC(C)=O)C(C)=O` as the compound, how does the Potency read?
Answer: 6.57 µM (active)

Question: Which “activity change, negative = cytotoxicity” value does the source give for `C[C@@H]1C[C@H]2[C@@H]3CCC4=CC(=O)C=C[C@]4(C)[C@@]3(F)[C@@H](O)C[C@]2(C)[C@H]1C(=O)CO` here?
Answer: -20.7% (inactive)

Question: Which Potency does the source give for `CCC(C(=O)OCCN(CC)CC)c1ccccc1` (centres undefined) here?
Answer: 10.4 µM (active)

Question: Which Potency does the source give for `COc1cccc2c1C(=O)c1c(O)c3c(c(O)c1C2=O)C[C@@](O)(C(=O)CO)C[C@@H]3O[C@H]1C[C@H](N)[C@H](O)[C@H](C)O1` here?
Answer: 0.465 µM (active)

Question: Which Potency does the source give for `O=C(CCCN1CCC(O)(c2ccc(Br)cc2)CC1)c1ccc(F)cc1` here?
Answer: 2.61 µM (active)

Question: With `CCOc1ccc2nc3cc(N)ccc3c(N)c2c1` as the compound, how does the Potency read?
Answer: 2.61 µM (active)

Question: Which Potency does the source give for `NC(CO)(CO)CO` here?
Answer: 11.7 µM (active)

Question: Which Potency does the source give for `CC(=O)OCC(=O)[C@@]12N=C(C)O[C@@H]1C[C@H]1[C@@H]3CCC4=CC(=O)C=C[C@]4(C)[C@H]3[C@@H](O)C[C@@]12C` here?
Answer: 0.369 µM (active)

Question: With `CC(=O)Oc1ccc2c(c1)CC[C@@H]1[C@@H]2CC[C@]2(C)[C@@H](O)CC[C@@H]12` as the compound, how does the Potency read?
Answer: 6.57 µM (active)

Question: For `Oc1ccc(O)cc1`, which Potency is on record?
Answer: 20.8 µM (active)

Question: With `CC(=O)OCC(=O)[C@@]12OC(C)(C)O[C@@H]1C[C@H]1[C@@H]3C[C@H](F)C4=CC(=O)C=C[C@]4(C)[C@@]3(F)[C@@H](O)C[C@@]12C` as the compound, how does the “activity change, negative = cytotoxicity” value read?
Answer: -31.4% (inactive)
